# Compounds without any hit were thinned out: in the full panel of roughly 83,000, 20% have a hit.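 The test compound was applied at a single concentration to cells in 96-well plates for 48 hours, and percent growth was recorded.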 Activity calls are given as the source filed them.
# Tested on: OVCAR-4 ovarian
# Assay: NCI-60 one-dose screen, 48 h (100 = growth as untreated, 0 = no growth, -100 = all killed)
# Details: 10 µM unless noted
# Protocol: Growth inhibition of the OVCAR-4 human tumor cell line is measured as a screen for anti-cancer activity. Cells are grown in 96 well plates and exposed to the test compound for 48 hours. Compounds are tested at a single concentration, which is 10^-5 M for most compounds. The reported endpoint is percent growth (GI% or GIPRCNT), where numbers from 0 - 100% represent growth inhibition, and numbers from -100% - 0 represent cell death. For example, a value of 40 represents 60% growth inhibition. A value of 0 means no net growth occurred over the course of the experiment. A value of -40 indicates 40% of cells at the beginning of the experiment died by the end of the experiment. A value of -100 means all cells are dead at the end of the experiment.
# NCI-60 Human Tumor Cell Lines Screen was performed using the standard one-dose NCI protocol, which is described in more detail at https://dtp.cancer.gov/discovery_development/nci-60/default.htm.
# Compounds with GIPRCNT values below 10 were considered active. Activity score was based on GIPRCNT using the following formula: […]
# Score is 0 for GIPRCNT values of 100 or above, 50 for GIPRCNT values of 0, and 100 for GIPRCNT values of -100.
row,SMILES,growth
1,Nc1nc2c(c3ncccc13)C(c1cccc(Cl)c1)Cc1ncccc1-2 (stereo not given),52.4% (inactive)
2,CCOC(=O)C(Cc1ccc(OC)cc1)C(=O)OCC,56.4% (inactive)
3,Cc1ccc(-c2csc(N(C(=O)N3CCN(c4cc5c(cc4F)c(=O)c(C(=O)O)cn5C4CC4)CC3)c3ccccc3)n2)cc1,28.4% (inactive)
4,N#Cc1cccc(C2C3=C(COC3=O)N(CCO)c3cc4c(cc32)CCC4)c1 (stereo not given),56.4% (inactive)
5,Cc1c(Cl)cccc1C(=O)Nc1nc2c(s1)CN(C(=O)c1ccc(C(F)(F)F)cc1)CC2,38.5% (inactive)
6,COc1ccc(/C=C/c2ccc3ccccc3n2)c(OC)c1,95.9% (inactive)
7,CCOc1cccc(/C=N/NC(=O)c2cccc(Nc3ccnc(C(F)(F)F)c3)c2)c1O,39.1% (inactive)
8,O=C(NC(Cc1nnc2n(Cc3ccccc3)c(=O)c3c4c(sc3n12)CCCC4)c1ccccc1)c1ccccc1 (stereo not given),103% (inactive)
9,CCOC(=O)c1c(C)nc2c(c1N)/C(=C/c1ccc(OC)cc1)C(=O)N2Cc1ccccc1,51.5% (inactive)
10,CCn1cc(CNc2ccc(C(=O)Nc3cc4cc(OC)c(OC)cc4c(C)n3)cc2)cn1,46.5% (inactive)
11,O=c1nc(-c2ccccc2)c2cc(-c3ccc(C(F)(F)F)nc3)ccc2[nH]1,108% (inactive)
12,C=CCOC(=O)C1=C(C)N(CC)C(=O)NC1c1c(Cl)n(C)c2ccccc12 (stereo not given),103% (inactive)
13,O=S(=O)(NCCNc1nccc(-c2c(-c3cccc(O)c3)nc3occn23)n1)c1ccc(Br)cc1,36.8% (inactive)
14,CSC1=Nc2c(c(C)c(-c3ccccc3)n2CCCC(=O)O)C2=NC(=O)C[C@H](C)N12,93% (inactive)
15,O=[N+]([O-])c1cc(NS(=O)(=O)c2ccccc2)ccc1NS(=O)(=O)c1ccccc1,106% (inactive)
16,CC/C(Cc1ccccc1)=C(\c1ccc(OCCCN(C)C)cc1)c1ccc(OC(=O)NCc2ccccc2)cc1,75.7% (inactive)
17,CN1CCN(Cc2ccc(NC(=O)c3cncc(C#Cc4cnc(N)c5ncccc45)c3)cc2C(F)(F)F)CC1,-21.9% (active)
18,C=C1C(=O)O[C@H]2[C@H]1CC/C(COC(=O)c1cc3cc(Cl)ccc3[nH]1)=C\CC[C@@]1(C)O[C@@H]21,-81.9% (active)
19,Cc1ccc(-c2nc3nc(-c4ccccc4)nc(N4CCCN(S(C)(=O)=O)CC4)c3o2)cc1,48.2% (inactive)
20,CCN1C(=O)N(CC)C2Nn3c(s/c(=C\c4ccccc4Br)c3=O)=NC21 (stereo not given),47.5% (inactive)

row,SMILES,growth
1,COc1ccc(CCN2C(=O)/C(=C/c3ccc(C4Oc5ccccc5C5CC(c6ccccc6)=NN54)cc3)SC2=S)cc1 (stereo not given),109% (inactive)
2,CN(C)CCCNC(=O)c1cncnc1Nc1ccc(OCc2cccc(F)c2)c(Cl)c1,25.7% (inactive)
3,CCOC(=O)c1c(C)nc2c(c1N)CC(=O)N2Cc1ccc(OC)cc1,7.06% (active)
4,O=C(O)[C@@H](Cc1ccc2ccccc2c1)NC(=O)n1c2ccccc2c2ccccc21,43.9% (inactive)
5,COc1ccc(N2CCN(C(=O)c3sc4nc(C)c(Br)c(C)c4c3N)CC2)cc1,90.6% (inactive)
6,C=CN(C(=O)N1CCN(c2cc3c(cc2F)c(=O)c(C(=O)O)cn3C2CC2)CC1)c1nc(-c2ccc(OC)cc2)cs1,35.3% (inactive)
7,Cc1cn(-c2cc(NC(=O)c3cncc(C#Cc4c(N)ncc5ccc(F)cc45)c3)cc(C(F)(F)F)c2)cn1,79.6% (inactive)
8,COc1ccc(Cn2cc(C(=O)N=Nc3c(O)[nH]c4c(C)cccc34)nn2)cc1,-28.2% (active)
9,CN(C)S(=O)(=O)Oc1ccc(-c2sc3cc(OS(=O)(=O)N(C)C)ccc3c2C(=O)c2ccc(OCCN3CCCCC3)cc2)cc1,49.7% (inactive)
10,NS(=O)(=O)c1ccc(C(=O)NN2C(=O)c3c(Br)c(Br)c(Br)c(Br)c3C2=O)cc1,104% (inactive)
11,C=C1C(=O)O[C@H]2[C@H]1CC/C(COC(=O)/C=C\C(=O)NCc1ccc(Cn3c(=O)sn(CCCl)c3=O)cc1)=C\CC[C@@]1(C)O[C@@H]21,96.3% (inactive)
12,CCNC(=O)Oc1ccc(/C(=C(/CC)Cc2ccccc2)c2ccc(OCCN3CCCC3)cc2)cc1,93.3% (inactive)
13,Cc1cc(Nc2ccc(C(=O)N3CCCC3)cc2)nc(NCCCNc2ccnc3cc(Cl)ccc23)n1,70% (inactive)
14,CN(C)CCN1C(=O)c2cccc3c(/C=C/CN4C(=O)c5cccc6cccc(c56)C4=O)ccc(c23)C1=O,-5.6% (active)
15,Cc1cc2c(cc1C)N(C(=O)CCl)CC(=O)N2,60.6% (inactive)
16,CCOC(=O)C1=C(C)/C(=C\c2[nH]c(C)c(C(=O)OCC)c2C)N=C1C,81.9% (inactive)
17,O=C(O)c1cn(C2CC2)c2cc(N3CCN(C(=O)Nc4nc(-c5ccc(Br)cc5)cs4)CC3)c(F)cc2c1=O,26.6% (inactive)
18,CCN(CC)CCN1C(=O)c2c(c(C)c3c(oc4ccc(OC)cc43)c2C)C1=O,103% (inactive)
19,C#CCOc1cccc(-c2ncnc3cc(NC(=O)C=C)ccc23)c1,70.9% (inactive)
20,Cc1ccc2nc(/C(C#N)=C(/CCCO)NC(Cc3ccccc3)C(=O)OCc3ccccc3)[nH]c(=O)c2c1 (stereo not given),125% (inactive)

# From PubChem BioAssay (NCI)
